Structures can show the parent of a compound that is named as a salt.
What follows are compounds tested on Ruminococcus gnavus DSM 108212 (assay: fold change of Tryptamine concentration vs plate DMSO controls (fold change (ratio)); higher = more amine produced, active = hit call of the paper (significant change in both replicates, either direction)). Settings: incubation time: 27 h, anaerobic, 37 °C;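 for the amine columns active = adjusted P below 0.05 in both replicates with a change the same way and a mean fold change under 0.8 or over 1.25; inactive = the rest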.
Summary of the method: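 Using LC–triple-quadrupole MS with dynamic MRM, amines were quantified against external calibration curves and corrected for drift within each batch. Samples were whole anaerobic mGAM cultures of four gut strains, grown 27 h at 37 °C from OD 0.1 before 1:1 dilution, extracted with cold acetonitrile/methanol containing 0.1% formic acid and centrifuged. Compounds were present at 20 µM final (sweeteners at 50 µM final). The numbers are fold changes versus plate DMSO controls, each the mean of 2 biological replicates.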

SMILES	fold change of Tryptamine concentration
Nc1nc(CC(=O)Nc2ccc(CCNC[C@H](O)c3ccccc3)cc2)cs1 [Mirabegron] (20 µM)	0.999 (inactive)
CS(=O)(=O)OCCCCOS(C)(=O)=O [Busulfan] (20 µM)	1.11 (inactive)
CCN(CC)CCOC(=O)C(Cc1cccc2ccccc12)CC1CCCO1 (stereo not given) [Nafronyl oxalate] (20 µM)	1.01 (inactive)
C[C@H]1O[C@@H](O[C@H]2[C@@H](O)C[C@H](O[C@H]3[C@@H](O)C[C@H](O[C@H]4CC[C@@]5(C)[C@H](CC[C@@H]6[C@@H]5C[C@@H](O)[C@]5(C)[C@@H](C7=CC(=O)OC7)CC[C@]65O)C4)O[C@@H]3C)O[C@@H]2C)C[C@H](O)[C@@H]1O [Digoxin] (20 µM)	1.02 (inactive)
COc1cc(N)c(Cl)cc1C(=O)NC1CCN(CCCOc2ccc(F)cc2)CC1OC (stereo not given) [Cisapride] (20 µM)	0.922 (inactive)
O=C(O[C@@H]1C[C@@H]2C[C@H]3C[C@H](C1)N2CC3=O)c1c[nH]c2ccccc12 [Dolasetron mesilate] (20 µM)	1.02 (inactive)
Cc1oncc1C(=O)Nc1ccc(C(F)(F)F)cc1 [Leflunomide] (20 µM)	0.998 (inactive)
CC(C)Cn1cnc2c(N)nc3ccccc3c21 [Imiquimod] (20 µM)	0.149 (active)
Clc1ccc2c(c1)C(N1CCNCC1)=Nc1ccccc1O2 [Amoxapine] (20 µM)	0.983 (inactive)
CCCCCN(C)CCC(O)(P(=O)(O)O)P(=O)(O)O [Ibandronate sodium] (20 µM)	0.934 (inactive)

Reference: the supplement of paper PMC12494721
